This is an account of results in the antibiotic and cytotoxicity screens of Wong et al. (2023).

The campaign covered roughly 39,000 compounds. About 500 (1.3%) were called active. What follows is part of a selection rich in actives, with near analogues and random picks from the rest.

The assay deals with S. aureus RN4220. Briefly: growth inhibition call (relative growth <= 0.2). To be noted: 50 µM.
Turning to `Cn1cnc(CCNC(=O)C[C@@H]2CC[C@@H]3[C@H](COC[C@@H](O)CN3C(=O)Nc3ccc(C(F)(F)F)cc3)O2)c1`, the growth inhibition call is “inactive”.

In the case of `COc1cc(NC(=O)CCN2CCC(OC(=O)Nc3ccccc3-c3ccccc3)CC2)c(Cl)cc1CNC[C@H](O)c1ccc(O)c2nc(O)ccc12`, the growth inhibition call is “inactive”.

Turning to `C[C@@H]1CCCCO[C@H](CN(C)Cc2ccc(C(F)(F)F)cc2)[C@@H](C)CN([C@@H](C)CO)C(=O)c2cc(NS(=O)(=O)c3ccc(Cl)cc3)ccc2O1`, the growth inhibition call was “inactive”.

On to `CC(C)(O/N=C(\C(=O)N[C@@H]1C(=O)N2C(C(=O)O)=C(C[n+]3ccccc3)CS[C@H]12)c1csc(N)n1)C(=O)O`, for which the growth inhibition call was “inactive”.

For the molecule `Cc1ccc(NC(=O)Nc2cc(C(F)(F)F)ccc2F)cc1Nc1ccc2c(c1)NC(=O)/C2=C\c1ccc[nH]1`, the growth inhibition call is “inactive”.

For the molecule `CC(=O)c1c(O)c(C)c(O)c2c1OC1=CC(=O)C(C(C)=O)C(=O)C12C` (centres undefined), the growth inhibition call was “active”.

Turning to `CC1OC(OC2C(Oc3cc(O)c4c(c3)OC(c3ccc(O)cc3)CC4=O)OC(CO)C(O)C2O)C(O)C(O)C1O` (centres undefined), the growth inhibition call was “inactive”.

For `COC12C(COC(N)=O)C3=C(C(=O)C(C)=C(N)C3=O)N1CC1NC12` (centres undefined), the growth inhibition call was “active”.

`C[C@@H]1CCCCO[C@H](CN(C)C(=O)NC2CCCCC2)[C@H](C)CN([C@@H](C)CO)C(=O)c2cc(NS(=O)(=O)c3ccc(F)cc3)ccc2O1`: the growth inhibition call was “inactive”.

Consider `C[C@H]1CN([C@@H](C)CO)C(=O)Cc2cc(NC(=O)CCCCCC(=O)Nc3ccccc3N)ccc2O[C@H]1CN(C)Cc1ccc(C(F)(F)F)cc1`, for which the growth inhibition call is “inactive”.

With `C=CCc1ccc(O[C@@H]2O[C@H](CO[C@@H]3O[C@@H](C)[C@H](O)[C@@H](O)[C@H]3O)[C@@H](O)[C@H](O)[C@H]2O)c(O)c1`, the growth inhibition call was “inactive”.

As for `C[C@@H](O)COC[C@H]1O[C@@H]2O[C@H]3[C@H](O)[C@@H](O)[C@@H](O[C@H]4[C@H](O)[C@@H](O)[C@@H](O[C@H]5[C@H](O)[C@@H](O)[C@@H](O[C@H]6[C@H](O)[C@@H](O)[C@@H](O[C@H]7[C@H](O)[C@@H](O)[C@@H](O[C@H]8[C@H](O)[C@@H](O)[C@@H](O[C@H]1[C@H](O)[C@H]2O)O[C@@H]8COC[C@@H](C)O)O[C@@H]7COC[C@@H](C)O)O[C@@H]6COC[C@@H](C)O)O[C@@H]5COC[C@@H](C)O)O[C@@H]4COC[C@@H](C)O)O[C@@H]3COC[C@@H](C)O`, the growth inhibition call is “inactive”.

For the molecule `C[C@@H]1CCCCO[C@@H](CN(C)CC2CC2)[C@@H](C)CN([C@H](C)CO)C(=O)c2cc(NC(=O)Nc3ccc(C(F)(F)F)cc3)ccc2O1`, the growth inhibition call is “inactive”.

As to `CO[C@@H](CN(C)C(=O)Nc1ccc(C(F)(F)F)cc1)[C@H](C)CN(Cc1ccccc1Cl)[C@@H](C)CO`, the growth inhibition call was “inactive”.

Take `Cc1noc(C)c1NC(=O)Nc1ccc2c(c1)C(=O)N([C@H](C)CO)C[C@@H](C)[C@H](CN(C)Cc1ccc3c(c1)OCO3)OCCCC[C@@H](C)O2`: the growth inhibition call was “inactive”.

For `COc1cccc(-c2cn(CC[C@H]3CC[C@H](NC(=O)CN(C)C)[C@@H](CO)O3)nn2)c1`, the growth inhibition call was “inactive”.

Take `Cc1cc(C)c(S(N)(=O)=O)cc1S(N)(=O)=O`: the growth inhibition call is “inactive”.

Turning to `CCCN(C)C[C@H]1OCCCC[C@@H](C)Oc2ccc(NC(=O)Nc3ccc(F)cc3)cc2C(=O)N([C@H](C)CO)C[C@@H]1C`, the growth inhibition call is “inactive”.

With `Cc1ccc(S(=O)(=O)N(C)C[C@H]2Oc3ccc(NC(=O)Nc4cccc5ccccc45)cc3C(=O)N([C@@H](C)CO)C[C@H]2C)cc1`, the growth inhibition call was “inactive”.

Take `O=c1[nH]c(=O)c2cc(Br)ccc2[nH]1`: the growth inhibition call was “inactive”.

With `CCCN(C)C[C@H]1OCCCC[C@H](C)Oc2ccc(NC(=O)Nc3ccc(C(F)(F)F)cc3)cc2C(=O)N([C@@H](C)CO)C[C@H]1C`, the growth inhibition call was “active”.

For the molecule `Cc1noc(C)c1NC(=O)Nc1ccc2c(c1)CC(=O)N([C@H](C)CO)C[C@H](C)[C@H](CN(C)Cc1ccc(Cl)c(Cl)c1)O2`, the growth inhibition call was “inactive”.

Consider `C=Cn1cnc2c1c(=O)n(C)c(=O)n2C`, for which the growth inhibition call was “inactive”.

Regarding `C=C(NC(=O)C(=C)NC(=O)c1csc(C2=NC3c4csc(n4)C4NC(=O)c5csc(n5)C(C(C)(O)C(C)O)NC(=O)C5CSC(=N5)C(=CC)NC(=O)C(C(C)O)NC(=O)c5csc(n5)C3(CC2)NC(=O)C(C)NC(=O)C(=C)NC(=O)C(C)NC(=O)C(C(C)CC)NC2C=Cc3c(C(C)O)cc(nc3C2O)C(=O)OC4C)n1)C(N)=O` (centres undefined), the growth inhibition call is “active”.

As to `C[C@H](CO)N1C[C@H](C)[C@H](CN(C)C(=O)c2ccccc2)OCCCC[C@H](C)Oc2ccc(NC(=O)CCC(F)(F)F)cc2C1=O`, the growth inhibition call is “inactive”.

`CN(C)CC#Cc1cncc(C(=O)NN)c1`: the growth inhibition call was “inactive”.

Take `COc1cc(F)c(F)c(Nc2ccc(I)cc2F)c1NS(=O)(=O)C1(C[C@H](O)CO)CC1`: the growth inhibition call was “active”.

Regarding `O=C(N[C@H](c1ccc(F)cc1)c1ccc2ccccc2n1)C1CCN(Cc2ccc3ccccc3n2)CC1`, the growth inhibition call is “inactive”.

Consider `Cc1nnc(SCC2=C(C(=O)O)N3C(=O)[C@@H](NC(=O)Cn4cnnn4)[C@H]3SC2)s1`, for which the growth inhibition call was “active”.

For `C[C@H](CO)N1C[C@H](C)[C@@H](CN(C)C(=O)NC2CCCCC2)OCCCC[C@H](C)Oc2ccc(NC(=O)c3ccncc3)cc2C1=O`, the growth inhibition call is “inactive”.

Consider `C[C@H](CO)N1C[C@H](C)[C@@H](CN(C)C(=O)c2ccncc2)OCCCC[C@H](C)Oc2ccc(NS(=O)(=O)c3ccc(Cl)cc3)cc2C1=O`, for which the growth inhibition call was “inactive”.

As for `CCOC(=O)CC1=NNC(=N)SC1`, the growth inhibition call was “inactive”.

As to `C[C@H](CO)N1C[C@H](C)[C@H](CN(C)S(=O)(=O)c2cn(C)cn2)Oc2ncc(-c3cc4ccccc4o3)cc2C1=O`, the growth inhibition call is “inactive”.

For the molecule `CN[C@@H]1[C@@H](O[C@@]2(C)O[C@H](CO)[C@@H](N)[C@H](O)[C@H]2O)O[C@H]2C[C@@H](N)[C@@H](O[C@H]3[C@H](O)[C@@H](O)[C@H](N)C[C@@H]3N)O[C@@H]2[C@@H]1O`, the growth inhibition call is “inactive”.

As for `CC1CN(c2c(F)c(F)c3c(=O)c(C(=O)O)cn(C4CC4)c3c2F)CC(C)N1` (centres undefined), the growth inhibition call was “active”.

On to `CCCCC(=O)OCC(=O)[C@]1(O)Cc2c(O)c3c(c(O)c2[C@@H](O[C@H]2C[C@H](NC(=O)C(F)(F)F)[C@H](O)[C@H](C)O2)C1)C(=O)c1c(OC)cccc1C3=O`, for which the growth inhibition call was “inactive”.

Consider `Cc1cc(O)c(C=O)c(O)c1C(=O)O`, for which the growth inhibition call is “inactive”.

Turning to `Brc1ccc(CSc2c[nH]c3ccccc23)cc1`, the growth inhibition call was “active”.

Consider `C[C@@H]1CN([C@@H](C)CO)C(=O)c2cc(NC(=O)Nc3cccc4ccccc34)ccc2O[C@@H]1CN(C)S(=O)(=O)c1ccc(F)cc1`, for which the growth inhibition call was “inactive”.

`C[C@H](CO)N1C[C@H](C)[C@@H](CN(C)C(=O)Nc2ccc(C(F)(F)F)cc2)Oc2c(NC(=O)C3CCCCC3)cccc2C1=O`: the growth inhibition call is “inactive”.

Take `CO[C@@]1(NC(=O)[C@@H](C(=O)O)c2ccc(O)cc2)C(=O)N2C(C(=O)O)=C(CSc3nnnn3C)CO[C@@H]21`: the growth inhibition call is “inactive”.

For `Cc1noc(C)c1S(=O)(=O)Nc1ccc2c(c1)CC(=O)N([C@@H](C)CO)C[C@H](C)[C@H](CN(C)S(=O)(=O)c1cn(C)cn1)O2`, the growth inhibition call was “inactive”.

`Cc1noc(C)c1S(=O)(=O)N(C)C[C@@H]1Oc2ccc(NS(=O)(=O)c3ccc(Cl)cc3)cc2CC(=O)N([C@H](C)CO)C[C@H]1C`: the growth inhibition call is “inactive”.

As for `CCCCCc1c2c(cc(O)c1C(=O)O)OC(=O)c1c(cc(OC)cc1C(=O)CCCC)O2`, the growth inhibition call is “active”.

Take `C[C@@H]1CN([C@H](C)CO)C(=O)Cc2cc(NS(=O)(=O)c3ccccc3)ccc2O[C@H]1CN(C)CC1CC1`: the growth inhibition call was “inactive”.

On to `CO[C@H]1C[C@H](O[C@@H]2/C(C)=C/C[C@@H]3C[C@@H](C[C@]4(CC[C@H](C)[C@@H](C5CCCCC5)O4)O3)OC(=O)[C@@H]3C=C(C)/C(=N/O)[C@H]4OC/C(=C\C=C\[C@@H]2C)[C@]43O)O[C@@H](C)[C@@H]1O`, for which the growth inhibition call is “active”.

`C[C@@H](O[C@H]1OCCN(Cc2n[nH]nc2CN(C)C)[C@H]1c1ccc(F)cc1)c1cc(C(F)(F)F)cc(C(F)(F)F)c1`: the growth inhibition call is “active”.

On to `O=C(C[C@@H]1CC[C@@H]2[C@H](COC[C@@H](O)CN2C(=O)c2ccccc2F)O1)N1CCN(c2ccccc2)CC1`, for which the growth inhibition call is “inactive”.

`COc1ccccc1CNC(=O)C[C@@H]1CC[C@H]2[C@@H](COC[C@H](O)CN2C(=O)Nc2ccc(F)cc2)O1`: the growth inhibition call is “inactive”.

With `Cc1sc(Nc2ccccc2)nc1-c1ccc(Cl)cc1`, the growth inhibition call was “inactive”.

As to `COCCn1cc2c(n1)[C@H](CNC(=O)CS(C)(=O)=O)OCC2`, the growth inhibition call is “inactive”.

For `C[C@@H]1CN([C@H](C)CO)C(=O)c2cccc(NS(C)(=O)=O)c2O[C@H]1CN(C)Cc1ccc(C(=O)O)cc1`, the growth inhibition call was “inactive”.

As for `COc1ccc(S(=O)(=O)N(C)C[C@H]2OCCCC[C@@H](C)Oc3ccc(NC(=O)Nc4c(C)noc4C)cc3C(=O)N([C@@H](C)CO)C[C@@H]2C)cc1`, the growth inhibition call is “inactive”.

As to `C[C@@H]1CCCCO[C@@H](CN(C)S(=O)(=O)c2ccccc2)[C@@H](C)CN([C@H](C)CO)C(=O)c2cc(NS(=O)(=O)c3ccc(Cl)cc3)ccc2O1`, the growth inhibition call was “inactive”.

Take `C[C@H](CO)N1C[C@H](C)[C@@H](CN(C)Cc2ccc(-c3ccccc3)cc2)Oc2c(NS(=O)(=O)c3ccc(F)cc3)cccc2C1=O`: the growth inhibition call is “inactive”.

For the molecule `COc1ccccc1-c1ccc2c(c1)O[C@@H](CN(C)C(=O)c1cccnc1)[C@@H](C)CN([C@@H](C)CO)S2(=O)=O`, the growth inhibition call is “inactive”.

Turning to `COc1c(C)cc(-c2cc3c(c(-c4ccccc4)n2)[Si](C(C)C)(C(C)C)O[C@H]3c2ccccc2)cc1C`, the growth inhibition call is “inactive”.

`Cc1noc(C)c1NC(=O)Nc1ccc2c(c1)CC(=O)N([C@@H](C)CO)C[C@@H](C)[C@@H](CN(C)S(C)(=O)=O)O2`: the growth inhibition call was “inactive”.

Consider `CC(C)NC(=O)Nc1cccc2c1O[C@H](CN(C)S(=O)(=O)c1ccc(F)cc1)[C@H](C)CN([C@H](C)CO)C2=O`, for which the growth inhibition call was “inactive”.

In the case of `CCCCCCC#C[Si](O[C@H](c1ccccc1)c1cn(Cc2cccc(Cl)c2)nn1)(C(C)C)C(C)C`, the growth inhibition call was “inactive”.

`O=C(C[C@H]1CC[C@@H]2[C@H](COC[C@H](O)CN2C(=O)Nc2cccc(Cl)c2)O1)NCCCN1CCOCC1`: the growth inhibition call is “inactive”.

As to `C[C@@H]1CCCCO[C@@H](CN(C)C(=O)Nc2ccccc2)[C@@H](C)CN([C@H](C)CO)C(=O)c2cc(NC(=O)CCC(F)(F)F)ccc2O1`, the growth inhibition call was “inactive”.

Turning to `CO[C@@]12[C@H](COC(N)=O)C3=C(C(=O)C(C)=C(N)C3=O)N1C[C@@H]1N[C@@H]12`, the growth inhibition call was “inactive”.

Take `CNC1C(OC2C(OC3C(O)C(O)C(NC(=N)N)C(O)C3NC(=N)N)OC(C)C2(O)C=O)OC(CO)C(O)C1O.O=S(=O)(O)O` (centres undefined) [STREPTOMYCIN SULFATE [5mM; 10% aq DMSO + 5mM ethanolamine]]: the growth inhibition call is “active”.
